Several values for one entry are separate records, joined by “and”; a condition that tells them apart may be missing. Equal values may be shown once. Activity calls are given as the source filed them.

The target of one experiment is Albumin (Bos taurus) (UniProt P02769). In words: bovine serum albumin binders on microarray, profiling panel, artefact control for SMM control protein annotation, biochemical, small-molecule microarray, Alexa647 label, 635/667 nm fluorescence (AID 1118).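 Also: score merges 667 nm emission intensity and signal-to-noise per printed compound spot.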 As to conditions: BSA-A647 binding, fluorescence 635 nm, higher = more signal.
Chain of Albumin (Bos taurus) (P02769 whole entry, looked up): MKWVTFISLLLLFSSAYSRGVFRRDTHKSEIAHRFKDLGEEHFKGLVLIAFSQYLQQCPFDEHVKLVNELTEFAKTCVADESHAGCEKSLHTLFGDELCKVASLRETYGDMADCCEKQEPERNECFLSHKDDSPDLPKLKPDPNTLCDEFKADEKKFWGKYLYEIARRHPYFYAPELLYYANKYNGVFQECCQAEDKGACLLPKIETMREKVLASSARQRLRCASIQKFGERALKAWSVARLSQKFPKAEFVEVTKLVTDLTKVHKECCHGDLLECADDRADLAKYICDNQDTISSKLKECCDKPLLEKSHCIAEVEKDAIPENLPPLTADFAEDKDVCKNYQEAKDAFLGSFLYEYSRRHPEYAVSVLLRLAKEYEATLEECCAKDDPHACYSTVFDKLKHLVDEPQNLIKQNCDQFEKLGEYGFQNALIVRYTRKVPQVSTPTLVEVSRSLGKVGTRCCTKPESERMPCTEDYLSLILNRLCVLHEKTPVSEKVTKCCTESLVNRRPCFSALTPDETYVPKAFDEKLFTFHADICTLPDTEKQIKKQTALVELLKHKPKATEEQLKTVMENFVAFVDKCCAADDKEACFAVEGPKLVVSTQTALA
Experiment [1] in a line: small-molecule microarray binders of probe aXIP, primary screen, biochemical, NeuroSMM set, 635/667 nm fluorescence (AID 1119).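 Also: probe is the protein aXip251-270 applied at 1 µg/mL to compound-printed slides; binding of probe to printed compounds measured as 667 nm fluorescence plus signal to noise.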 The settings on record: higher = more signal, called active from +8 up or from −8 down.
The nature of experiment [2]: small-molecule binders of probe aNOTCH3, primary screen, biochemical, small-molecule microarray, 635/667 nm fluorescence (AID 1120).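 Also: probe is a biotin-tagged antibody raised against NOTCH3 rather than NOTCH3 protein; score merges spot fluorescence near 667 nm with spot signal to noise.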 The settings on record: higher = more signal.
A short description of experiment [3]: small-molecule binders of probe aNOTCH2, primary screen, biochemical, small-molecule microarray, 635/667 nm fluorescence (AID 1121).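 Also: score merges feature fluorescence read at 667 nm with its signal to noise.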 As to conditions: higher = more signal.
The target of experiment [4] is Carbonic anhydrase 2 (Homo sapiens) (UniProt P00918). In words: CAII small-molecule binders, profiling panel, biochemical, small-molecule microarray, Alexa647-labelled CAII (AID 1122). As to conditions: CAII-A647 binding fluorescence, higher = more signal.
Experiment [5] can be described thus: COS7 lysate on small-molecule microarray, probe aHis, 635 nm (AID 1123).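 Also: z-score combines 667nm fluorescence intensity with signal-to-noise per printed compound spot.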 As to conditions: COS7 cell lysate, fluorescence, higher = more signal.
A short description of experiment [6]: compound binding in COS7 lysate, probe aLAP1, primary screen, cell lysate, small-molecule microarray (AID 1124).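 Also: lysate comes from COS7 cells expressing LAP1 and is applied at 0.3 µg/mL; score merges spot fluorescence near 667 nm with signal-to-noise over triplicate slides.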 The settings on record: probe aLAP1, fluorescence, higher = more signal.
In a further experiment the test system is Sam68 (KHDRBS1). In words: Sam68 small-molecule binders, primary screen, biochemical, small-molecule microarray, 635 nm fluorescence (AID 1125).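 Also: score merges 667 nm channel intensity with signal to noise over triplicate slides.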 The settings on record: small-molecule microarray binding, higher = more signal.
Experiment [7] concerns Chordin-like protein 2 (CHRDL2). Briefly: CHRDL2 small-molecule binders, primary screen, biochemical, small-molecule microarray, 635 nm fluorescence (AID 1126).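 Also: printed compound slides probed with Chrdl2 protein at 4 µg/mL for 1 h at 4 C; score merges 667 nm emission intensity with signal to noise over three replicate slides.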 As to conditions: small-molecule microarray binding, fluorescence 635 nm; higher = more signal.
The target in experiment [8] is Concanavalin-A (Canavalia ensiformis) (UniProt P02866). Briefly: ConA small-molecule binders, primary screen, artefact control for SMM control protein annotation, biochemical, small-molecule microarray, Alexa647 label, 635 nm (AID 1127).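 Also: z combines 667 nm emission intensity with signal-to-noise across three replicate slides.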 The settings on record: ConA-A647 binding fluorescence, higher = more signal.
Chain of Concanavalin-A (Canavalia ensiformis) (P02866 whole entry, looked up): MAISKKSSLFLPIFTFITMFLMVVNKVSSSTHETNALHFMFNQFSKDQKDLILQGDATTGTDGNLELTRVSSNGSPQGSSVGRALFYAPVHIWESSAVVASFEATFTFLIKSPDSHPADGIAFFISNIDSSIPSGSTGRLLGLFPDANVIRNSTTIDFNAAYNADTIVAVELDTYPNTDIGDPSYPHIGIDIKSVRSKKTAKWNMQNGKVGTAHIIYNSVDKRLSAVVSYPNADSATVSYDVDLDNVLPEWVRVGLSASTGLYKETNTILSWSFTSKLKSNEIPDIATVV

On to `CCOC(=O)C[C@H]1[C@H](OC(=O)c2ccccc2-c2ccccc2)[C@@H](NC(=O)Cc2ccc(OC)cc2)c2cc(OCCCO)ccc2N1C(=O)c1ccc2ccccc2n1`, for which the composite z-score with Albumin (Bos taurus) is 0.0759 and 0.46; in experiment [2] it was -0.0347 and -0.0608; in [3], -0.14 and 0.0777; in experiment [4] it was -0.156 and 0.0959; in [5] it was 0.411 and 1.57; in experiment [6], -0.264 and 0.286. The composite z-score is -0.636 and 0.641 with Sam68 (KHDRBS1); -0.0194 and -0.181 in [7]; 0.0022 and 0.662 in experiment [8]. Also, the composite Z-score in experiment [1] is -0.252 (inactive) and -0.128 (inactive).
On to `C=CCN(Cc1ccccc1)C(=O)C1N(C(C)(C)CO)C(=O)C2C(C(=O)O)C3C=CC21O3` (stereo not given), for which the composite z-score was -1.24 and -0.826 with Albumin (Bos taurus); -0.358 and -0.475 in experiment [2]; -0.126 and -0.0956 in experiment [3]; 0.47 and 0.296 in experiment [4]; -0.0142 and -0.798 in experiment [5]; -0.587 and -0.987 in experiment [6]. For the same compound, the composite z-score was -1.6 and -1.66 with Sam68 (KHDRBS1); -2.74 and -1.88 in experiment [7]; -2.4 and -2.33 in [8]. Also, the composite Z-score in experiment [1] was -0.498 (inactive) and -0.61 (inactive).
For `CC(C)CON=C1C[C@@H](O)[C@@H](O)[C@@H]2[C@@H]3C(=O)N(c4cccc(Oc5ccccc5)c4)C(=O)[C@@H]3CC[C@H]12`, the composite z-score with Albumin (Bos taurus) is 0.529; in experiment [2], -0.0077; in experiment [3], -0.118; in experiment [4], 0.315; in [5], 0.328; in experiment [6] it was -0.216. Moreover, the figures for the composite z-score (in the experiment with Sam68 (KHDRBS1); in experiment [7]; in experiment [8]) were 0.594, 0.22 and 0.882, respectively. Further, in [1], the composite Z-score is -0.116 (inactive).
For `CC(C)C(=O)N[C@@H]1CCCN1C(=O)C=Cc1ccccc1`, the composite z-score with Albumin (Bos taurus) is -0.0317; in [2], 0.0271; in experiment [3], -0.14; in experiment [4] it was -0.0483; in experiment [5], 0.251; in [6], -0.086. Also, the composite z-score in the experiment on Sam68 (KHDRBS1) was found to be 0.806; in experiment [7] it was 0.933; in experiment [8], 0.315. In addition, the composite Z-score in experiment [1] was 1.05 (inactive).
Consider `COC(=O)C1=C(C)N(Cc2ccccc2)C2=C(C(=O)c3ccccc3)[C@H](c3ccccc3)[C@@](O)(C(=O)OC)C(=O)N2[C@@H]1c1ccccc1`, for which the composite z-score with Albumin (Bos taurus) is 0.388 and 0.0897; in experiment [2] it was 0.177 and -0.0265; in experiment [3], 0.0929 and -0.171; in experiment [4] it was 0.0303 and -0.0063; in experiment [5], -0.224 and 0.306; in [6], 0.0568 and 0.016. For the same compound, the composite z-score with Sam68 (KHDRBS1) is 0.928 and 0.821; in experiment [7], 0.275 and 0.455; in experiment [8] it was 0.914 and 0.37. Also, the composite Z-score in experiment [1] was -0.174 (inactive) and -0.441 (inactive).
For the compound `CCOC(=O)[C@H](Cc1ccccc1)NC(=O)CCC1CC(OC(=O)NCc2cccc3ccccc23)CC2(CCCC(COC(=O)NCCCN3CCCC3=O)O2)O1` (stereo not given in full), the composite z-score was -0.395 in the experiment with Albumin (Bos taurus); 0.0203 in [2]; -0.101 in experiment [3]; 0.165 in [4]; 1.14 in [5]; -0.223 in experiment [6]. Further, the values for the composite z-score (with Sam68 (KHDRBS1); in experiment [7]; in experiment [8]) were 1.12, 0.5 and 1.08, respectively. Besides, in [1], the composite Z-score is -0.365 (inactive).
As to `C=C[C@H](OC)[C@@H](O)c1ccc(OCCO)cc1`, the composite z-score is -1.69 and -0.599 with Albumin (Bos taurus); -0.437 and -0.465 in experiment [2]; -0.248 and -0.242 in experiment [3]; 0.934 and 0.835 in experiment [4]; -0.358 and -0.494 in experiment [5]; 0.581 and -0.234 in experiment [6]. In addition, the composite z-score in the experiment on Sam68 (KHDRBS1) is -0.924 and -0.595; in experiment [7] it was -2.3 and -0.674; in [8], -2.17 and -0.715. Moreover, in experiment [1], the composite Z-score is 0.459 (inactive) and -0.239 (inactive).
Take `CC(C)OC(=O)C=C1C[C@@H](c2cccc(C(F)(F)F)c2)O[C@@H](c2cccc(C(F)(F)F)c2)O1`: the composite z-score was 0.516 and 0.8 with Albumin (Bos taurus); -0.166 and -0.257 in experiment [2]; -0.0597 and -0.118 in [3]; 0.407 and 0.738 in experiment [4]; 2.3 and 0.841 in experiment [5]; 1.56 and 0.103 in experiment [6]. The composite z-score in the experiment with Sam68 (KHDRBS1) was -0.167 and 1.11; in [7] it was -0.24 and -0.619; in experiment [8] it was 0.711 and 1.06. For the same compound, the composite Z-score in experiment [1] is -0.313 (inactive) and -0.0102 (inactive).
On to `C[C@@H](c1ccccc1)N1C(=O)[C@H]2[C@H]3[C@H](O)[C@H](O)CC(=O)[C@@H]3CC[C@H]2C1=O`, for which the composite z-score was 0.294 with Albumin (Bos taurus); -0.0345 in [2]; -0.0843 in experiment [3]; 0.149 in experiment [4]; 0.438 in experiment [5]; 0.727 in experiment [6]. The composite z-score in the experiment with Sam68 (KHDRBS1) came out at 0.661; in experiment [7], 0.433; in [8], 0.583. The composite Z-score in experiment [1] was 0.28 (inactive).
Turning to `C=CCN(C(=O)C(c1cccs1)N(CCOCCO)C(=O)/C=C\C(=O)O)c1ccc(OC)cc1` (stereo not given), the composite z-score with Albumin (Bos taurus) was -0.625 and -1.25; in experiment [2], -0.212 and -0.312; in experiment [3], -0.14 and -0.126; in [4], -0.655 and -0.65; in experiment [5], -0.718 and -1.36; in experiment [6], 0.164 and -0.531. The composite z-score in the experiment on Sam68 (KHDRBS1) is -1.75 and -1.35; in experiment [7] it was -0.166 and -3.29; in experiment [8], -0.337 and -2.28. For the same compound, the composite Z-score in experiment [1] is 0.347 (inactive) and -0.659 (inactive).
In the case of `C=CCN(CCCC)C(=O)C(c1cccs1)N(CCOCCO)C(=O)/C=C\C(=O)O` (stereo not given), the composite z-score in the experiment with Albumin (Bos taurus) is -0.717 and 0.789; in experiment [2], -0.362 and -0.189; in experiment [3], -0.14 and -0.115; in [4], 0.916 and 0.734; in experiment [5] it was 0.0303 and 1.6; in experiment [6], -0.672 and 0.9. Also, the composite z-score in the experiment with Sam68 (KHDRBS1) is -1.2 and -0.24; in experiment [7], -1.6 and -0.769; in experiment [8] it was -2.03 and -0.878. Also, the composite Z-score in [1] is -0.67 (inactive) and -0.0169 (inactive).
`CCOC(=O)CCN1C(=O)[C@H]2[C@H]3[C@H](O)[C@H](O)CC(=NNC(=O)OCC)[C@@H]3CC[C@H]2C1=O`: the composite z-score in the experiment with Albumin (Bos taurus) was 0.357; in experiment [2], 0.229; in experiment [3], -0.0131; in [4], -0.249; in experiment [5], 0.043; in [6], 0.127. Also, the composite z-score in the experiment with Sam68 (KHDRBS1) was 0.739; in experiment [7], -0.0855; in experiment [8] it was 0.0804. In addition, the composite Z-score in [1] is -0.436 (inactive).
Consider `C[N+](C)(C)CCCCNC(=O)[C@H]1C[C@H]2C(=O)N[C@@H](CCCC[N+](C)(C)C)C(=O)N2[C@H]1c1cccc(OCCO)c1`, for which the composite z-score is -0.741 and -0.3 with Albumin (Bos taurus); 0.0533 and 0.245 in experiment [2]; -0.0974 and -0.131 in experiment [3]; 0.851 and 0.463 in experiment [4]; 1.38 and 1.49 in [5]; 0.848 and 0.953 in experiment [6]. Besides, the composite z-score in the experiment with Sam68 (KHDRBS1) was 0.25 and 1.32; in experiment [7] it was 1.17 and 1.53; in experiment [8], 0.744 and 1.05. Besides, the composite Z-score in experiment [1] is 2.4 (inactive) and 1.3 (inactive).
On to `C=C(C)C(=O)OC[C@@H]1CN2[C@@H](CC[C@@H](C)[C@@H]2c2ccc(Br)cc2)C(=O)O1`, for which the composite z-score is 0.635 in the experiment with Albumin (Bos taurus); -0.127 in [2]; -0.153 in experiment [3]; 0.195 in [4]; 0.774 in [5]; 0.937 in experiment [6]. The values for the composite z-score (in the experiment on Sam68 (KHDRBS1); in experiment [7]; in experiment [8]) were 1.16, 0.426 and 0.363, respectively. In addition, the composite Z-score in experiment [1] is -0.0665 (inactive).
On to `CCCNC(=O)OC[C@H]1O[C@H](CCON=C(C)CCC(=O)OC[C@H]2O[C@H](C#Cc3ccccc3)C=C[C@@H]2Oc2ccc(C)cc2)C=C[C@@H]1Oc1ccc(OC)cc1`, for which the composite z-score in the experiment with Albumin (Bos taurus) was -0.22; in experiment [2], -0.158; in experiment [3] it was -0.141; in [4] it was -0.29; in experiment [5], -0.324; in experiment [6], -0.141. Moreover, the composite z-score in the experiment on Sam68 (KHDRBS1) is -1.22; in experiment [7], -0.288; in experiment [8] it was 0.154. For the same compound, in experiment [1], the composite Z-score is 0.212 (inactive).

For the origin of these results see PubChem BioAssay.
